We go through 99 compounds from PubChem BioAssay AID1851 (National Center for Advancing Translational Sciences (NCATS), 2009).

The structures appear in SMILES notation. Screen size: about 16,000 compounds; about 5,800 (36%) were called active. Inconclusive results (about 23%) are left out. Calls follow the shape of the dose curve; as a rule, active = well fitted curve in the direction sought with a large enough effect; inconclusive = small, poorly fitted or top-dose-only effect, or effect the other way; inactive = no such curve, though single readings can be large or run the other way. Some of the results follow. Some compounds were tested as several samples or in several runs, with calls that do not always agree.
% is scaled to controls: 0 for no effect and ±100 for the full control effect.

Sequence of Cytochrome P450 2C19 (Homo sapiens) (P33261 whole entry, looked up): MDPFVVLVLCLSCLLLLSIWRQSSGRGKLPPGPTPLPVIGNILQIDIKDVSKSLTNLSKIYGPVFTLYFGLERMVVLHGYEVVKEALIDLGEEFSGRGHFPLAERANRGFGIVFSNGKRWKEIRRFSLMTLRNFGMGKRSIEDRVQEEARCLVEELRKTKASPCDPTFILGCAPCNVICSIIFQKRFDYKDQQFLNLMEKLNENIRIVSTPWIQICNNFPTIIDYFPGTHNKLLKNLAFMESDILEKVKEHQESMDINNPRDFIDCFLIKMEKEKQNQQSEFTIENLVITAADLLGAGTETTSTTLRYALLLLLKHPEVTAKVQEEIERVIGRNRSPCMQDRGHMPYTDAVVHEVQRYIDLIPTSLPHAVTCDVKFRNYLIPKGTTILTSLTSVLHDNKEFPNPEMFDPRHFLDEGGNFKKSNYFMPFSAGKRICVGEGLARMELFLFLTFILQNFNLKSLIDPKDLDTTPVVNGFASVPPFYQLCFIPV

The experiment has as its target Cytochrome P450 2C19 (Homo sapiens) (UniProt P33261). Briefly: Cytochrome panel assay with activity outcomes. The conditions noted are these: recombinant CYP, pro-luciferin dealkylation, luminescence, p450-cyp2c19; series mostly up to 57.1 µM.
As usually defined, the AC50 is the midpoint of the concentration-response curve, whichever way the signal moves. With `COc1ccc(C2C(C(=O)c3ccco3)=C(O)C(=O)N2Cc2cccnc2)cc1OC` (centres undefined), the AC50 entry is “inactive”.

Consider `N#Cc1cccc(NC(=O)N2CC[C@@]3(CCCNC3)C2)c1`, for which the AC50 entry was “inactive”.

For the compound `CCCCNC(=O)NC1C(NC(=O)NCCCC)N(C)C(=O)N1C` (centres undefined), the AC50 result was “inactive”.

For the compound `COc1cccc(-c2nccc(N(C)Cc3ccco3)n2)c1`, the half-maximal activity concentration (AC50) was 5.01 µM (active).

For `Cc1ccccc1-c1nc(-c2ccc(NC(=O)c3cccs3)cc2)no1`, the half-maximal activity concentration (AC50) is 2.82 µM (active).

For the compound `O=C(NC1CCCCC1)C(c1cccs1)N(C(=O)C(F)(F)F)c1ccccc1` (centres undefined), the AC50 was 1.58 µM (active).

Turning to `O=C(Nc1ccc2c(c1)OCCO2)c1cccc2nc3ccccc3nc12`, the AC50 was 4.47 µM (active).

As to `CC1=C(C(=O)O)N2C(=O)C(NC(=O)c3ccn(C)n3)C2SC1` (centres undefined), the AC50 was 25.1 µM (active).

For `CCOC(=O)C1=C(O)C(=O)N(Cc2ccccc2)C1`, the AC50 is 15.8 µM (active).

For the compound `CCOc1[nH]n(-c2ccc(Cl)cc2)c(=O)c1C=Nc1ccc(O)cc1`, the AC50 entry was “inactive”.

As for `COc1ccc2[nH]cc(CCNc3ncnc4ccc(-c5cccc(C#N)c5)cc34)c2c1`, the AC50 is 7.94 µM (active).

`c1ccc(CNc2cc(-c3ccoc3)ncn2)cc1`: the AC50 result was “inactive”.

For the compound `CCCCN(CCCC)CCCOC(=O)c1ccc(N)cc1`, the AC50 entry was “inactive”.

Regarding `N#Cc1ccc(C(c2nnnn2C2CCCC2)N2CCC(Cc3ccccc3)CC2)cc1` (centres undefined), the AC50 was 3.55 µM (active).

Take `COCC(=O)N1CCC2(CC1)CN(Cc1ccc(C#N)cc1)C2`: the AC50 entry is “inactive”.

With `N[C@@H](CO)C(=O)NNCc1ccc(O)c(O)c1O`, the AC50 entry is “inactive”.

For the compound `Cc1cc(C2CCCCC2)n(O)c(=O)c1`, the activity, negative = inhibition is -32.4% [at 25.6 µM] (inactive).

As for `Clc1ccc(CSc2nnc(-c3sccc3-n3cccc3)o2)cc1`, the AC50 was 1.12 µM (active).

Regarding `COC(=O)[C@@H]1C[C@H]1[C@@H](NC(=O)c1cccnc1)c1ccccc1`, the AC50 result was “inactive”.

As for `C=CC[n+]1c(-c2ccc(C)cc2)csc1NNC(=O)Nc1ccccc1`, the AC50 is 5.01 µM (active).

As to `COc1ccc(/C=N\NC(=O)O)cc1`, the activity, negative = inhibition was 11% [at 11.4 µM] (inactive).

Take `Clc1ccc(N2CCCCCC2)nn1`: the AC50 entry was “inactive”.

Take `OC[C@@H]1O[C@@H](n2cnc3c(NC4CCCC4)ncnc32)[C@@H](O)[C@H]1O`: the AC50 entry was “inactive”.

On to `CC(C)CN(CC(C)C)C1=N/C(=C\c2ccco2)C(=O)N1c1ccccc1`, for which the AC50 is 2.82 µM (active).

In the case of `O=c1c(-c2cccs2)nc2cncnc2n1Cc1ccccc1`, the AC50 is 1 µM (active).

Consider `Cn1c(=O)n(C)c2cc([N+](=O)[O-])c(N3CCN(C(=O)c4ccccc4Cl)CC3)cc21`, for which the AC50 is 17.8 µM (active).

On to `Cc1cccc(C)c1NC(=O)CS(=O)CC(=O)NCCCc1ccccc1` (centres undefined), for which the AC50 entry is “inactive”.

Turning to `COc1cccc(OC)c1OCCNC[C@@H]1COc2ccccc2O1`, the AC50 was 794 nM (active) and inactive.

On to `Cc1cc(NC(=O)CN2C(=O)NC(C)(c3ccc(OC(F)F)cc3)C2=O)no1` (centres undefined), for which the AC50 result is “inactive”.

In the case of `CCOC(=O)c1sc(=S)n(-c2cccc(C(F)(F)F)c2)c1SC`, the concentration at half-maximal activity (AC50) was 1.26 µM (active).

In the case of `FC(F)(F)c1ccccc1-c1nc(NCc2cccnc2)c2ccccc2n1`, the half-maximal activity concentration (AC50) is 3.98 µM (active).

As to `O=C(CSc1nc2ccccc2o1)NC(=O)NCc1ccccc1`, the AC50 was 3.55 µM (active).

Consider `CCOc1cc(/C=N/NC(=O)c2cccc([N+](=O)[O-])c2)ccc1OS(=O)(=O)c1ccccc1`, for which the concentration at half-maximal activity (AC50) was 14.1 µM (active).

As for `CNCCC=C1c2ccccc2CCc2ccccc21`, the AC50 result was “inactive”.

In the case of `COC(=O)CSc1ccc(C#N)c(SCC(=O)OC)c1`, the AC50 was 11.2 µM (active).

Turning to `Cc1noc(C)c1-c1nccc(NC2CC2)n1`, the half-maximal activity concentration (AC50) was 10 µM (active).

Regarding `C[C@@H](C(=O)Nc1ccc2ccccc2c1)[C@@H]1C[C@@]1(C)[C@@H](NS(=O)(=O)c1ccc2ccccc2c1)c1ccccc1`, the AC50 entry is “inactive”.

Take `CN(c1ccc(C(=O)NC2CC3CCC2C3)cc1)S(C)(=O)=O` (centres undefined): the AC50 entry is “inactive”.

Turning to `CC[C@H](C)[C@@H]1O[C@]2(CC[C@@H]1C)C[C@H]1C[C@H](CC=C(C)[C@@H](O[C@H]3C[C@H](OC)[C@H](O[C@H]4C[C@H](OC)[C@H](O)[C@H](C)O4)[C@H](C)O3)[C@@H](C)C=CC=C3CO[C@@H]4[C@@H](O)C(C)=C[C@H](C(=O)O1)[C@@]34O)O2`, the AC50 entry was “inactive”.

Turning to `CCOC(=O)CSCC(NC(=O)OC(C)(C)C)C(=O)OCC` (centres undefined), the AC50 is 10 µM (active).

Take `N#CCSc1ncnc2c1cnn2CCO`: the AC50 result is “inactive”.

For `COC(=O)C/C=C\[C@@H](C)[C@@H](/C=N\O[C@@H](C)c1cc(-c2c(C)cc(C)cc2C)no1)NS(=O)(=O)c1ccc(C)cc1`, the AC50 is 3.16 µM (active).

`C[C@@H](Cc1ccccc1)Nc1ncnc2c1ncn2[C@@H]1O[C@@H](CO)[C@H](O)[C@@H]1O`: the AC50 entry is “inactive”.

In the case of `Cc1nnc(-c2cnn(-c3ccccc3)c2N)n1Cc1ccc(F)cc1`, the AC50 is 17.8 µM (active).

With `CCOC(=O)CSc1nc(-c2ccccc2)nc2ccccc12`, the AC50 is 4.47 µM (active).

With `O=C(CCn1c(=S)[nH]c2ccccc2c1=O)NCCCN1CCOCC1`, the AC50 result is “inactive”.

For `CCCSc1nc(C)cc(C)c1S(=O)(=O)c1ccccc1C`, the AC50 is 2.24 µM (active).

`O=C(COc1ccc(/C=N/NC(=O)c2ccccc2)cc1)Nc1ccc([N+](=O)[O-])cc1`: the AC50 entry was “inactive”.

As to `NC(=O)CNC(=O)[C@@H]1CC2(CC(c3ccc(Cl)cc3)=NO2)CN1C(=O)c1ccccc1` (some centres undefined), the AC50 result is “inactive”.

As to `CCOC(=O)Nc1ccc(C(=O)Oc2ccccc2)c(O)c1`, the AC50 was 3.55 µM (active).

Consider `O=C(O)c1cc(=O)cc(C(=O)O)[nH]1`, for which the AC50 entry is “inactive”.

For the compound `CC(C)Nc1cc(C(F)(F)F)nc(-c2ccccn2)n1`, the AC50 result was “inactive”.

Take `CCC(=O)NC(=S)Nc1ccc(S(=O)(=O)NC(C)=O)cc1`: the AC50 entry was “inactive”.

As to `COc1ccc(CNc2nc3nc4c(c(=O)n3[nH]2)CCC4)cc1`, the AC50 result is “inactive”.

Regarding `CSc1ccc(NC(=O)NCCCN2CCN(c3ccccc3F)CC2)cc1`, the AC50 is 15.8 µM (active).

With `CN(C)c1ccc(-c2ccc3ncnc(NC4CC4)c3c2)cc1`, the AC50 entry is “inactive”.

On to `Cc1cnc(CNc2nc(-c3ccccc3Cl)nc3ccccc23)cn1`, for which the AC50 result is “inactive”.

On to `N[C@H](C(=O)N[C@@H]1C(=O)N2C(C(=O)O)=C(Cl)CS[C@@H]12)c1ccccc1`, for which the AC50 result was “inactive”.

As to `COc1c(F)c(F)c(C(=O)O)c(Nc2ccc(C)cc2)c1F`, the AC50 result is “inactive”.

On to `CCOc1cc(/C=C2\N=C(C)OC2=O)cc(Br)c1OCC(=O)OC`, for which the AC50 result is “inactive”.

Turning to `COc1cc2nncc(SCc3ccc(Cl)c(Cl)c3)c2cc1OC`, the AC50 was 2.51 µM (active).

`N#Cc1cccc(-c2nc3cnc(N4CCOCC4)nc3n(C[C@H]3CCCO3)c2=O)c1`: the AC50 result was “inactive”.

As to `Cc1cc(=O)[nH]c(-n2[nH]c3c(c2=O)CCCC3)n1`, the AC50 entry is “inactive”.

As for `CC(C)CC(=O)N1CCN(Cc2cccc(F)c2)CC1`, the AC50 is 3.55 µM (active).

`COCCNC(=O)c1cn(Cc2c(F)cccc2Cl)nn1`: the half-maximal activity concentration (AC50) was 14.1 µM (active).

Take `FC(F)(F)c1cc(CN2CCC3(CCNCC3)CC2)cc(C(F)(F)F)c1`: the AC50 result is “inactive”.

On to `CS(=O)(=O)N1CCC2(CCN(C(=O)Nc3cccc(C#N)c3)CC2)CC1`, for which the AC50 result was “inactive”.

Consider `COc1ccc(-c2cc(C(F)(F)F)nc(N3CCN(C)CC3)n2)cc1OC`, for which the AC50 entry was “inactive”.

For the compound `Cc1sc(=NC(=O)c2ccco2)n(C)c1-c1ccccc1`, the AC50 is 8.91 µM (active).

As to `Cc1ccc(OCC(=O)NC2=NCCS2)cc1`, the concentration at half-maximal activity (AC50) is 17.8 µM (active).

As for `CC1=CC(=O)c2ccccc2C1=O`, the AC50 was 2.51 µM (active).

As to `C[C@@](N)(Cc1ccc(O)cc1)C(=O)O`, the AC50 result is “inactive”.

In the case of `COc1ccc(-c2cc(C3CCN(c4ccc(C(C)=O)cc4[N+](=O)[O-])CC3)[nH]n2)cc1`, the half-maximal activity concentration (AC50) was 2.24 µM (active).

Turning to `CC(C)=CCC/C(C)=C/CC/C(C)=C/CSc1ccccc1C(=O)O`, the AC50 result is “inactive”.

Consider `O=c1cc(CO)oc(CN2CCCC2)c1O`, for which the AC50 result is “inactive”.

Regarding `C=CCC(C)(NCc1ccccc1)c1ccco1` (centres undefined), the AC50 was 11.2 µM (active).

Consider `Cc1sc2nc(C3CC3)nc(SCC(=O)N3CC(=O)Nc4ccccc43)c2c1C`, for which the AC50 was 3.98 µM (active).

As for `O=c1oc2cc(Oc3ccc(C(F)(F)F)cc3[N+](=O)[O-])ccc2c2c1CCCC2`, the AC50 result is “inactive”.

Regarding `COc1ccccc1C(=O)O/N=C1/CCCc2c1ccc(OC)c2[N+](=O)[O-]`, the AC50 is 0.631 µM (active).

`CC[n+]1c(P(=O)([O-])c2ccccc2)[nH]c2ccccc21`: the AC50 entry is “inactive”.

In the case of `O=C(CC1C(=O)NCCN1C(=S)Nc1ccccc1)Nc1ccc2c(c1)OCCO2` (centres undefined), the AC50 is 11.2 µM (active).

On to `O=C(O)CCc1nc(-c2ccccc2-n2cccc2)no1`, for which the activity, negative = inhibition is -29.3% [at 11.4 µM] (inactive).

Consider `CC1(C)S[C@@H]2[C@H](C(=O)O)N=C(Cc3ccccc3)N2[C@H]1C(=O)O`, for which the activity, negative = inhibition is 28.2% [at 11.4 µM] (inactive).

In the case of `C1COC(NC(C2CC2)C2CC2)=N1`, the AC50 entry is “inactive”.

For the compound `C[C@]1(c2ccccc2)OC(C(=O)O)=CC1=O`, the AC50 entry is “inactive”.

As to `Cc1cc(C)cc(N(CC(=O)NCCSc2ccccn2)S(=O)(=O)c2ccccc2)c1`, the AC50 is 2.24 µM (active).

Consider `COc1cccc(Nc2ncc3ncc(=O)n(CCC#N)c3n2)c1`, for which the AC50 result was “inactive”.

On to `COc1ccc(NC(=O)N2CCCC3(CCN(C(=O)c4cc(C(F)(F)F)cc(C(F)(F)F)c4)CC3)C2)cc1`, for which the AC50 result is “inactive”.

As for `CC(C)CC1CC(=O)OC1(C)C(=O)CSc1nc2ccccc2s1` (centres undefined), the AC50 is 7.94 µM (active).

Regarding `Cc1noc(C)c1-c1nccc(-n2ccnc2)n1`, the AC50 is 3.98 µM (active).

For `CC[N+](C)(C)c1cccc(O)c1`, the AC50 result is “inactive”.

Regarding `Cc1ccc(S(=O)(=O)N[C@H](CO)C(=O)O)cc1`, the activity, negative = inhibition is -10.2% [at 11.4 µM] (inactive).

Consider `CCOC(=O)c1c(C)c(C)n2c1NC(=O)C2`, for which the activity, negative = inhibition was 1.54% [at 11.4 µM] (inactive).

With `COc1ccc(O[C@H]2C=C[C@@H](c3ccccc3)O[C@@H]2CON=C(C)C)cc1`, the activity, negative = inhibition is -28.2% [at 11.4 µM] (inactive).

Consider `C[C@@H]1CC[C@H]2C(=O)N3[C@@H](CC[C@@H](C)[C@@H]3c3ccc(Br)cc3)C(=O)N2[C@@H]1c1ccc(Br)cc1`, for which the activity, negative = inhibition was -27.6% [at 11.4 µM] (inactive).

`COc1cc(C(=O)N2CCN(C(=O)c3ccccc3)CC2)cc(OC)c1OC`: the AC50 entry is “inactive”.

For the compound `CC(Oc1ccccc1)C(=O)Nc1nc2c(s1)C(=O)CC(C)(C)C2` (centres undefined), the AC50 was 7.08 µM (active).

Turning to `Cc1ccccc1-n1cnc2cc(NCc3cccs3)ccc21`, the AC50 was 2.51 µM (active).

As to `C/C(CCN1CCCCc2nc(C)c(C)cc21)=N\OC[C@@H](C)[C@H](OCc1ccccc1)C(C)C`, the activity, negative = inhibition was -22.2% [at 11.4 µM] (inactive).
